The list is not random: actives were taken first. Their share in the collection is about 15%.
DT40 TDP1 no CPT = qHTS for Inhibitors of human tyrosyl-DNA phosphodiesterase 1 (TDP1): qHTS in cells in absence of CPT | DT40 Tdp1-/- hTDP1 cells, no CPT, ATP luminescence, 48 h | Potency, µM (top dose mostly 46.2 µM), for inactives: at the highest dose activity change, negative = growth inhibition, hits mostly inhibitors | actives 15% (n = 420,000) | AID 686978, 2013; further: nearly all actives have a fitted effect of over 55% in size
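Growth of hTDP1-complemented DT40 Tdp1-knockout cells is measured by ATP luminescence after at least 48 hr compound exposure at 37 °C, with DMSO substituting for the 20 nM CPT used in the parallel screen.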
TDP1 cell CPT = DT40-hTDP1 cell growth loss with CPT. chicken DT40 Tdp1-/-;hTDP1 cells + 20 nM CPT, ATP luminescence, 48 h. Potency, µM (doses to about 46.2 µM), for the others: at the top dose activity change, negative = growth inhibition, actives largely listed as inhibitors. actives 12% (n = 420,000); further: nearly all actives have a fitted effect of over 55% in size
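Chicken DT40 Tdp1-/- cells stably complemented with human TDP1 were seeded at 400 cells/well in medium containing 20 nM camptothecin, exposed to pin-transferred compounds, and grown at 37 °C for at least 48 hr. Viability was read as ATP luminescence.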
12-LOX inh = ALOX12 (human) lipoxygenase inhibition | AID 1671190 | purified 12hLO, xylenol orange hydroperoxide absorbance | P18054 | actives 1.1% (n = 580,000) | Potency, µM (doses to about 108 µM), for inactives: at the top dose activity change, negative = inhibition, actives largely listed as inhibitors
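Purified human 12hLO at 150 nM in 25 mM Hepes, 0.01% Triton X-100, pH 7.0, preincubated 15 min at room temperature with compound. Reaction started with 40 uM arachidonic acid, 30 min at room temperature. Hydroperoxide measured by Fe-xylenol orange, 573/405 nm absorbance ratio.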
Gal4-VP16 FLuc = Gal4-VP16 reporter inhibition counter-screen; Potency, µM (doses to about 53.6 µM), without a hit: top-dose activity, negative = inhibition, hits mostly inhibitors; actives 3.5% (n = 310,000); Drosophila S2 Gal4-VP16 UAS-luciferase, luminescence, 20 h;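 further: Gal4-VP16 expression switched on by copper sulfate through the metallothionein promoter; nearly all actives have a fitted effect of over 50% in size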
ELG1 DNA repair = blocks ELG1-dependent DNA repair in HEK293T cells; HEK293T ELG1-luciferase reporter, luminescence, 16 h; DNA damage induced by 5-fluorouridine; Potency, µM (highest dose often 46.1 µM), without a hit: top-dose activity change, negative = inhibition, usual class: inhibitors; actives 2.3% (n = 330,000); further: nearly all actives have a fitted effect of over 55% in size
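Overnight (16 hr) co-exposure of 2,000 cells/well to 5-fluorouridine and compound at 37 °C preceded detection. Luciferase was quantified via ONE-Glo luminescence; loss of signal denotes inhibition.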
RORgamma inh = ROR gamma (mouse) transcription inhibition. P51450. Drosophila S2 Gal4-RORgamma UAS-luciferase reporter, 20 h. Potency, µM (top dose mostly 53.6 µM), for inactives: top-dose activity change, negative = inhibition, actives largely listed as inhibitors. actives 5.4% (n = 310,000). AID 2551; further: nearly all actives have a fitted effect of over 60% in size
Target sequence (P51450 whole entry, looked up, the tested form may be a part): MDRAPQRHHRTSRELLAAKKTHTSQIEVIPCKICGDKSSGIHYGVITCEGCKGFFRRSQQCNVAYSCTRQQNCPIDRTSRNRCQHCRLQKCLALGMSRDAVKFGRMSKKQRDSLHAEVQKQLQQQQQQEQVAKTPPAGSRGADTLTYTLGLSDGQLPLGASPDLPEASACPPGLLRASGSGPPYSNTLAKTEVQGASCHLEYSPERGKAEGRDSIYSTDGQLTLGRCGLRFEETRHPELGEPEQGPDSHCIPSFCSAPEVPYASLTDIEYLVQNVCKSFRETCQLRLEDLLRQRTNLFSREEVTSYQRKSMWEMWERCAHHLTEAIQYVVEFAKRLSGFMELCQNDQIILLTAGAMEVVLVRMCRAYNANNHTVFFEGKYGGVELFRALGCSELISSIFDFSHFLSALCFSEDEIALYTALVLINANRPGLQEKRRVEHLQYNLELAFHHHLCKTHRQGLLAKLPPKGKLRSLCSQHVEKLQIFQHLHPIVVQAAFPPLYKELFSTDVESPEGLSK
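Read-out: Photinus luciferase luminescence; inhibitors lower reporter signal. Insect Schneider cells with Gal4-ROR gamma fusion under metallothionein promoter, UAS reporter; 700 uM final copper sulfate induction, 20 hr, ambient temperature.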
The depositor's hits bear a star; i = inactive; ? = inconclusive; nt = no result given; [ ] = remark or other dose. The call rests on the fitted dose curve; in most records, active means well fitted curve in the direction sought with a large enough effect; inconclusive means small, poorly fitted or top-dose-only effect, or another doubt; inactive means no such curve, though single readings can be large; an effect the other way counts as inactive or inconclusive. On the % scale 0 is the no-effect control and ±100 the full control effect; potency means the concentration at half of the fitted maximal effect.

SMILES	DT40 TDP1 no CPT	TDP1 cell CPT	12-LOX inh	Gal4-VP16 FLuc	ELG1 DNA repair	RORgamma inh
COc1ccc(NC(=O)Cn2ccn3nc4c(c3c2=O)CCCCC4)cc1	nt	nt	1.0%	nt	nt	nt
c1ccc2sc(CCCCc3nc4ccccc4s3)nc2c1	nt	nt	-26.9%	nt	nt	nt
COC(=O)c1cn(C(=O)c2ccc(C)cc2)c2ccccc12	16.4µM*	18.4µM*	?	-3.8%	9.8%	-19.7%
COc1cc(C(=O)OCc2ccc(C)cc2)cc(NC(=O)c2cccs2)c1OC	?	?	-12.1%	-9.6%	20.6µM*	?
Cc1ccc(N2C(=O)CSC23C(=O)N(CC(=O)NCCc2ccccc2)c2ccccc23)cc1C (centres undefined)	?	?	0.0%	nt	nt	nt
CC(=O)Nc1cccc(-c2cc(NC=O)c3ncc(-c4cccc(C(C)=O)c4)n3c2)c1	20.6µM*	?	-1.8%	nt	nt	nt
C=CCn1c(C(CCCC)CC(O)COCC(C)C)n[nH]c1=S (centres undefined)	?	-12.6%	?	?	-7.7%	10µM*
O=C(O)c1ccc(N/N=C/c2ccc(-c3ccc(Cl)cc3Cl)o2)cc1	?	16.4µM*	?	?	?	-24.5%
O=C1NC(c2ccccc2)=CC(c2ccccc2O)N1 (centres undefined)	-3.4%	-13.0%	-16.0%	nt	6.2%	nt
COc1ccc(OCC(=O)N/N=C/c2ccc(OC)c(OC)c2C(=O)O)cc1	-1.9%	-13.8%	-3.6%	-10.2%	5.5%	1.1%
CCC(CC)N=C1NS(=O)(=O)c2cc([N+](=O)[O-])ccc21	20.6µM*	?	-18.5%	?	-19.3%	?
COc1cc(/C=N/O)ccc1OC(C)C	nt	nt	12.5%	nt	nt	nt
CCOC(=O)C1CCN(Cc2ccc(Cl)c(Cl)c2)CC1	-0.8%	-11.3%	?	-8.2%	-0.2%	8.4%
O=C(NCc1ccco1)C(c1ccccc1)N(Cc1ccccc1)C(=O)Cn1nnc2ccccc21 (centres undefined)	?	?	153.0%[57.4 µM]	-11.8%	18.4µM*	-6.5%
Cc1cncc(C(=O)N2CCOc3c(O)cc(-c4nc5ccccc5s4)cc3C2)c1	nt	nt	59.4%	nt	nt	nt
C=CCOc1cccc(/C=N/NC(=O)C(=O)NCCCOC)c1	nt	nt	-8.2%	nt	nt	nt
CCc1ccc(C(O)c2ncc(-c3ccccc3OC)[nH]2)cc1 (centres undefined)	18.4µM*	23.1µM*	-2.8%	nt	nt	nt
CC(C)(C)OC(=O)NC(CN)c1ccccc1Cl (centres undefined)	nt	nt	20.1%[12.5 µM]	nt	nt	nt
O=C([C@@H]1C[C@H](Oc2ccccc2)CN1C(=O)c1ccncc1)N1CCCC1	nt	nt	17.3%	nt	nt	nt
COc1ccccc1C(=O)NCC(=O)N=Nc1c(O)n(C(C)C)c2ccccc12	18.4µM*	?	-1.8%	2.1%	-3.6%	-5.4%
Cc1ccc(C)c(N2CCN(C(=O)Cn3ncc4c([nH]c5ccc(C)cc54)c3=O)CC2)c1	13µM*	14.6µM*	-0.3%	-10.9%	?	13.9%
O=C(Oc1ccc2cc(-c3ccccc3)c(=O)oc2c1)c1ccco1	nt	nt	-8.6%	nt	nt	nt
Cc1ccc(C(=O)OCC(=O)c2c[nH]c3ccccc23)cc1	0.3%	-2.1%	-10.1%	12.8%	?	1.5%
COc1ccccc1CNc1nc(NCc2cnc(C)cn2)c2sccc2n1	?	?	15.4%	nt	nt	nt
C=C(C)CN(CC)C(=O)/C=C/c1csc(C)n1	nt	nt	7.1%	nt	nt	nt
SMILES	DT40 TDP1 no CPT	TDP1 cell CPT	12-LOX inh	Gal4-VP16 FLuc	ELG1 DNA repair	RORgamma inh
CCC(C)(C)C1CCC(NC(=O)Cc2cc(OC)c(OC)c(OC)c2)CC1 (centres undefined)	nt	nt	5.0%	nt	nt	nt
Cn1c(COc2ccc(C(C)(C)C)cc2)nnc1SCc1ccc(F)cc1	nt	nt	-20.7%	nt	nt	nt
CC1=C(C(=O)N(C(C)C)C(C)C)CC(CC(=O)NCc2cccs2)C(=O)N1Cc1ccc(F)cc1 (centres undefined)	?	?	25.8%	nt	nt	nt
COc1ccc(-c2c(-c3cc(OC)cc(OC)c3)n(C)c3ccc(-c4ccc(S(N)(=O)=O)cc4)cc23)cc1	4.11µM*	10.3µM*	2.2%	nt	?	nt
COc1ccc(-c2cc(C(=O)NC(C)c3ccccn3)c3ccccc3n2)cc1OC (centres undefined)	20.6µM*	23.1µM*	?	nt	16.4µM*	nt
N#Cc1cccnc1NCCNC(=O)Nc1ccccn1	nt	nt	3.2%	nt	nt	nt
Cc1nn2c(NCCOCCO)c3c(nc2c1-c1ccccc1)CCCC3	?	-13.4%	nt	9.9%	-0.6%	0.6%
CC(C)CC(=O)NC(=S)Nc1nc(-c2ccccc2)cs1	?	?	6.8%	5.62µM*	?	6.31µM*
CCc1[nH]nc2c1C(C(C)C)C(C#N)=C(N)O2 (centres undefined)	?	?	0.0%	-15.5%	1.0%	-18.1%
CCOc1cc(/C=C\[N+](=O)[O-])ccc1OCC(=O)Nc1ccccc1C	0.581µM*	0.92µM*	nt	1.78µM*	?	1.12µM*
COc1ccc(-c2nc(S(=O)(=O)c3ccc4c(c3)OCCO4)c(N3CCN(C)CC3)o2)cc1	nt	nt	35.5µM*	nt	nt	nt
O=C(CNC(=O)c1ccc(Oc2ccccc2)cc1)NNC(=O)CSc1cccc2cccnc12	nt	nt	-50.4%	nt	nt	nt
CCCCOc1ccccc1C1CC(=O)NC2=C1C(=O)CCC2 (centres undefined)	1.64µM*	1.64µM*	0.0%	-5.3%	2.8%	-2.2%
COc1ccccc1-c1ccc2ncnc(NCc3cccnc3)c2c1	6.51µM*	8.2µM*	?	?	nt	?
COCCCOc1cc(NCc2ccccc2)c2ncn(C(C)C)c2c1	-18.0%	2.5%	-2.2%	nt	24.1%	nt
CSc1c(Cl)c(Cl)c(Cl)c(Cl)c1Cl	nt	nt	3.8%[176 µM]	nt	nt	nt
CCOC(=O)N1CCN(c2nc(-c3ccccc3)c3ccccc3n2)CC1	25.9µM*	-25.7%	nt	7.8%	-9.3%	3.5%
COC(=O)c1ccc(NC(=O)c2cc3cc(C)ccc3n2C)cc1	?	-25.5%	-9.8%	nt	nt	nt
Cc1ccc(C2=NC3(CCCCC3)NC2=S)cc1	-6.8%	0.1%	6.8%	3.98µM*	?	2µM*
COc1ccc(-n2nc(C#N)c(Cl)cc2=O)cc1	4.61µM*	3.26µM*	-9.8%	12.6µM*	?	10µM*
C=CCNC(=S)N/N=C/c1ccc(N(CC)Cc2ccccc2)cc1	18.4µM*	20.6µM*	50.1µM*	0.708µM*	?	0.501µM*

Screens deposited in PubChem by National Center for Advancing Translational Sciences (NCATS).
